Experimental data from PubChem BioAssay (NCATS).
Inconclusive results are not listed. Calls of active or inactive are those of the source. The call rests on the fitted dose curve; in most records, active means well fitted activation curve with a large enough effect; inconclusive means small, poorly fitted or top-dose-only effect; inactive means no such curve, though single readings can be large or run the other way.

Molecular target: Rap guanine nucleotide exchange factor 4 (Homo sapiens) (UniProt Q8WZA2)
Test: Confirmatory qHTS for agonist of cAMP-regulated guanine nucleotide exchange factor 4 (EPAC2) (AID 1645884);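 further: nucleotide exchange releases bodipy-GDP from Rap1 and this lowers its fluorescence; nearly all actives have a fitted effect of over 65% in size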
Conditions: EPAC2 GEF activity, Rap1B-BODIPY-GDP fluorescence; series mostly up to 154 µM
On the % scale 0 is the no-effect control and ±100 the full control effect; potency means the concentration at half of the fitted maximal effect.

Rap guanine nucleotide exchange factor 4 (Homo sapiens), sequence (Q8WZA2 whole entry, looked up): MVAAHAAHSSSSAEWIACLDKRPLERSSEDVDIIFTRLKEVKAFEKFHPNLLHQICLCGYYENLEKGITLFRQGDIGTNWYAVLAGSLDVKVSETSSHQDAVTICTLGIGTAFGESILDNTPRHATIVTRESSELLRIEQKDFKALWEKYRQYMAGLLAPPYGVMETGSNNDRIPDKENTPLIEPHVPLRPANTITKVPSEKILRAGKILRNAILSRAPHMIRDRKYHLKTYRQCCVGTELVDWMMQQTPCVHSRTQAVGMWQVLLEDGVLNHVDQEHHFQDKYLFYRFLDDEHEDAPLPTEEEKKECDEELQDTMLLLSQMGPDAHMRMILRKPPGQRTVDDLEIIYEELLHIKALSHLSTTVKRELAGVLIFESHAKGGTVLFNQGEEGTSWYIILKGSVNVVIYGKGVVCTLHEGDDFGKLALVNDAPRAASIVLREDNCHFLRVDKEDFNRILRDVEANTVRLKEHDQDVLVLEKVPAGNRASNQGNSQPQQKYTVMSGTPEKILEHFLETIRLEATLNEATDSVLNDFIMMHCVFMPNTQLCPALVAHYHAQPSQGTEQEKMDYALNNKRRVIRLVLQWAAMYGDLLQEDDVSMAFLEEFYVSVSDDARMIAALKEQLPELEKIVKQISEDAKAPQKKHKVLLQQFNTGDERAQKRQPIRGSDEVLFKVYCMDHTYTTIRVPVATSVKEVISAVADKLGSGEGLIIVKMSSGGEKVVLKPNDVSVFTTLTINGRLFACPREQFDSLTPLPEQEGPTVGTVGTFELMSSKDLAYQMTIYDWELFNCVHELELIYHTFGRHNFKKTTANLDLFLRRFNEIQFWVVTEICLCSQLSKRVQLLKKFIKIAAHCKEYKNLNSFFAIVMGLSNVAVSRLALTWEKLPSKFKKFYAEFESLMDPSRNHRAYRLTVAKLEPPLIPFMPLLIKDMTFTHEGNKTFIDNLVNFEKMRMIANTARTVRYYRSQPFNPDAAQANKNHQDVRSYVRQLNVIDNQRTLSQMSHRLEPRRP

Potency, active:
COc1ccc(C(C(=O)c2ccccc2)c2ccccc2)cc1 (stereo not drawn) 50.1 µM

Potency, inactive:
Cc1ccc(C2CC(=O)Oc3cc(C)cc(C)c32)cc1 (stereo not drawn), CCc1cccc2sc(N3CCN(C(=O)C4CC4)CC3)nc12, Cc1cc(C)cc(NC(=O)N2CCC(CN3CCc4ccccc4C3)CC2)c1, CCOC(=O)[C@@H](NC(=O)/C=C/[C@H]1O[C@@H](n2cc(C)c(=O)[nH]c2=O)C[C@@H]1O)C(C)C, O=c1[nH]c([N+](=O)[O-])nn1C(c1ccccc1)c1ccccc1, COc1ccc(C(=O)c2ccc(OC)c(OC)c2OC)cc1, Cc1c(C(=O)NCCO)sc2nc3n(c(=O)c12)CCC3, CC(C)c1nc(SCC(=O)N2CCCc3ccccc32)c2c(=O)n(C)c(=O)n(C)c2n1

activation, inactive:
CCOC(=O)COc1ccc(Br)cc1/C=C\c1[nH]c(=O)[nH]c(=O)c1[N+](=O)[O-] 4.81% [at 17.1 µM, percent relative to cAMP agonist control], Cc1ccc(S(=O)(=O)N2CCN(CC(=O)Nc3ccccc3C(=O)NC3CC3)CC2)cc1 6.96% [at 17.1 µM, percent relative to cAMP agonist control], CC[C@H]1C(c2ccc(F)cc2)=NN(c2ccccc2)[C@@H]1CO 4.16% [at 17.1 µM, percent relative to cAMP agonist control], COc1cc(-c2c(CCO)sc3ccccc23)cc(OC)c1OC 1.4% [at 17.1 µM, percent relative to cAMP agonist control]
